A short description of experiment [1]: qHTS assay to identify small molecule antagonists of the retinoid acid receptor (RAR) signaling pathway - cell viability counter screen (AID 1159551). Further: nearly all actives have a fitted effect of over 35% in size. Further: potency means the concentration at half of the fitted maximal effect. A digest of the protocol:
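Viability of C3RL4 cells is quantified from ATP by luminescence after 6 h treatment at 37 C with compounds and 1 uM retinol.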

The nature of experiment [2]: qHTS assay to identify small molecule antagonists of the retinoic acid receptor (RAR) signaling pathway (AID 1159552; further: nearly all actives have a fitted effect of over 50% in size; further: potency means the concentration at half of the fitted maximal effect). A digest of the protocol: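 Overnight-plated C3RL4 reporter cells get compound, then retinol to 1 uM final; plates sit 6 hr at 37 C, 5% CO2. A luciferase reagent is added and light output recorded after 30 min at room temperature.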
The nature of experiment [3]: qHTS assay to identify small molecule agonists of the retinoic acid receptor (RAR) signaling pathway (AID 1159553). Further: potency means the concentration at half of the fitted maximal effect. A digest of the protocol:
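Compounds dissolved in DMSO were pinned onto C3RL4 cells seeded the previous day, and plates were held 6 hr at 37 C. RARE-driven luciferase output was then read by luminescence.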

Experiment [4] can be described thus: qHTS assay to identify small molecule antagonists of the estrogen related receptor (ERR) signaling pathway (AID 1224819;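 further: luminescence from an ERR-driven luciferase reporter measured with One-Glo reagent; series mostly up to about 46 µM; nearly all actives have a fitted effect of over 50% in size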). Put shortly:
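ERR reporter cells were plated at 2,000 cells/well and left 6 h at 37 C/5% CO2 before pin-tool transfer of compounds in DMSO. After 18 h at 37 C, One-Glo was added and luminescence was read 30 min later at room temperature.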

A short description of experiment [5]: qHTS assay to identify small molecule agonists of the estrogen related receptor (ERR) signaling pathway (AID 1224820). Put shortly:
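An ERR cell line provided by NTP was seeded at 2,000 cells per well and allowed to settle for 6 h before compounds in DMSO were added. After 18 h at 37 C, luciferase activity was measured by One-Glo luminescence.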

Experiment [6] deals with estrogen-related receptor alpha (ERRalpha) with PGC-1alpha coactivator, human. The experiment in a line: qHTS assay to identify small molecule antagonists of the estrogen related receptor signaling pathway with the pleiotropic PPARgamma coactivator (PGC) (AID 1224821; calls by dose curve;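 further: series mostly up to about 46 µM; lower luminescence signal means antagonism of PGC/ERR signalling; nearly all actives have a fitted effect of over 50% in size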). Put shortly:
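A PGC/ERR cell line supplied by NTP is seeded, allowed 6 h at 37 C, and treated with test compounds in DMSO for 18 h. Signal is then measured as luciferase luminescence using One-Glo.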

A short description of experiment [7]: qHTS assay to identify small molecule antagonists of the estrogen related receptor signaling pathway with the pleiotropic PPARgamma coactivator (PGC) cell viability counter screen (AID 1224822;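 further: series mostly up to about 46 µM; viability read after 17.5 h compound exposure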). A digest of the protocol: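 Viable cell signal (CellTiter-Fluor, 30 min, 37 C/5% CO2) was measured in PGC/ERR cells after a 17.5 h compound incubation.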
Experiment [8] is described as follows: qHTS assay to identify small molecule agonists of the estrogen related receptor signaling pathway with the pleiotropic PPARgamma coactivator (PGC) (AID 1224823). Put shortly: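 Compounds dissolved in DMSO are added by pin tool to PGC/ERR cells that have settled for 6 h, and incubation continues 18 h at 37 C. Reporter output is measured as One-Glo luminescence.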

Experiment [9] in a line: qHTS assay to identify small molecule antagonists of the estrogen related receptor (ERR) signaling pathway from Tox21 library - cell viability counter screen (AID 1224834). Further: nearly all actives have a fitted effect of over 30% in size. Further: potency means the concentration at half of the fitted maximal effect. A digest of the protocol:
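In this quantitative HTS format, ERR cells receive compounds in DMSO and are incubated for 17.5 h at 37 C. Live-cell protease activity is then detected with CellTiter-Fluor.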

The target of experiment [10] is Luciferin 4-monooxygenase (Photinus pyralis) (UniProt P08659). The experiment in a line: qHTS assay to identify small molecule inhibitors of firefly luciferase (AID 1224835). Further: nearly all actives have a fitted effect of over 25% in size. Further: potency means the concentration at half of the fitted maximal effect. On activity change, negative = inhibition: series mostly up to about 120 µM. A digest of the protocol:
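Quantitative HTS format; KM concentrations of both substrates. Purified P. pyralis FLuc activity quantified from luminescence images.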

Where “and” joins values, the source holds several entries; their conditions need not be identical. Equal values may be shown once. Records with an inconclusive call do not appear. Where a structure was tested more than once in an assay, its records may differ in their call. Calls of active or inactive are those of the source. Unless noted, the call rests on the fitted dose curve; in most records, active means well fitted curve in the direction sought with a large enough effect in the repeat runs; inconclusive means weak or mixed curves; inactive means no such curve, though single readings can be large; an effect the other way counts as inactive or inconclusive.
On the % scale 0 is the no-effect control and ±100 the full control effect.

Luciferin 4-monooxygenase (Photinus pyralis), sequence (P08659 whole entry, looked up): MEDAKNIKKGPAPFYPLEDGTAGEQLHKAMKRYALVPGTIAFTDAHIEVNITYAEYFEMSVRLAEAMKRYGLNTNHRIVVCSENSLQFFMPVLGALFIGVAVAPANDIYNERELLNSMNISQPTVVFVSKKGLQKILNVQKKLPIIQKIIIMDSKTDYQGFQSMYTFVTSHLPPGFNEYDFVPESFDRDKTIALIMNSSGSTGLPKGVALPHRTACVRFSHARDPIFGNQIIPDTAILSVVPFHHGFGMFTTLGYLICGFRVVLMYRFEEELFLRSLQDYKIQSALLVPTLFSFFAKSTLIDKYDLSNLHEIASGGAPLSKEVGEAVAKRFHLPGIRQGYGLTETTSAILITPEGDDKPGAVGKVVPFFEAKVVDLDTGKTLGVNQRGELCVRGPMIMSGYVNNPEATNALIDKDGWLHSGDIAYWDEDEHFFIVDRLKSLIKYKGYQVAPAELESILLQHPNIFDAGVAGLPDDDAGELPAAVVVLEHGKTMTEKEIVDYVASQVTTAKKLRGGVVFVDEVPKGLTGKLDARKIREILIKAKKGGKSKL

For `O=C1CC2(CCCC2)CC(=O)N1CCCCN1CCN(c2ncccn2)CC1`, the Potency result in experiment [1], in experiment [2], in experiment [3], in experiment [4], in [6] and in [7] was “inactive” throughout. Moreover, the Potency entry in [9] and in experiment [10] was “inactive” throughout. For the same molecule, the result in [5] and in experiment [8] was inactive.
For `CC(C)CCCCCCc1ccc(O)cc1`, the Potency is 78.3 µM (active) in experiment [1]; 27.3 µM (active) in experiment [2]; 7.83 µM (active) and 48.6 µM (active) in experiment [9]; 36.2 µM (active) and inactive in experiment [10]. Also, the Potency result in experiment [3] was “inactive”.
In the case of `NC(N)=Nc1nc(CSCC/C(N)=N/S(N)(=O)=O)cs1`, the Potency result in experiment [1], in experiment [2], in experiment [3], in [4], in [6] and in experiment [7] was “inactive” each time. The Potency entry in experiment [9] and in [10] was “inactive” each time. Further, the result in experiment [5] and in experiment [8] was inactive.
On to `CC1=C(C=O)C(C)(C)CC=C1`, for which the Potency entry in experiment [1], in experiment [2], in [3], in [9] and in [10] was “inactive” each time.
Consider `CCN1CCCC1CNC(=O)c1cc(S(=O)(=O)CC)c(N)cc1OC` (stereo not given), for which the Potency result in experiment [1], in experiment [2], in [3], in experiment [4], in [6] and in [7] was “inactive” each time. Besides, the Potency result in experiment [9] and in experiment [10] was “inactive” each time. Also, the result in experiment [5] and in experiment [8] was inactive.
As for `Cc1scc2c1N(C(=O)CN1CCN(C)CC1)c1ccccc1NC2=O`, the Potency entry in [1], in experiment [2], in experiment [3], in experiment [7], in experiment [9] and in experiment [10] was “inactive” in each case.
Regarding `CCCNC(C)C(=O)Nc1ccccc1C` (stereo not given), the Potency entry in experiment [1], in experiment [2], in [3], in experiment [7], in [9] and in experiment [10] was “inactive” each time.
For the molecule `CCCC(=O)c1ccccc1`, the Potency result in experiment [1], in experiment [2], in experiment [3], in [9] and in experiment [10] was “inactive” in each case.
Consider `CC(C)(C)NCC(O)c1cc(O)cc(O)c1` (stereo not given), for which the Potency result in [1], in experiment [2], in [3], in experiment [7], in experiment [9] and in experiment [10] was “inactive” each time.
Regarding `CC(C)(O)CCC(C)(C)O`, the Potency result in [1], in experiment [2], in experiment [3], in experiment [9] and in experiment [10] was “inactive” in each case.
Regarding `Cc1cccc2n[nH]nc12`, the Potency result in experiment [1], in [2], in experiment [3], in [9] and in experiment [10] was “inactive” in each case.
As to `CCCCC/C=C/CC1CC(=O)OC1=O` (stereo not given), the Potency result in experiment [1], in experiment [2], in [3], in experiment [9] and in experiment [10] was “inactive” in each case.
Consider `CCOc1ccc2c(c1)C(C)=CC(C)(C)N2`, for which the Potency entry in [1], in experiment [2] and in experiment [9] was “inactive” each time. For the same molecule, the Potency in experiment [3] is 54.2 µM (active) and 61.1 µM (active); in experiment [10], 56.1 µM (active) and 63.3 µM (active).
Turning to `NC12CC3CC(CC(C3)C1)C2`, the Potency result in experiment [1], in experiment [2], in [3], in experiment [7], in experiment [9] and in experiment [10] was “inactive” each time.
In the case of `CC(=O)OCC1=C(C(=O)O)N2C(=O)[C@@H](NC(=O)Cc3cccs3)[C@H]2SC1`, the Potency result in experiment [1], in experiment [2], in [3], in experiment [7], in experiment [9] and in experiment [10] was “inactive” each time.
`CCCCCCC(O)CCCCCCCCCCC(=O)O` (stereo not given): the Potency entry in experiment [1], in [2], in [3], in [9] and in experiment [10] was “inactive” throughout.
Turning to `C#CC(C)(CC)OC(=O)c1ccccc1C(=O)O` (stereo not given), the Potency result in [1], in experiment [2], in [3], in [9] and in experiment [10] was “inactive” in each case.
As for `CC(C(O)c1ccc(O)cc1)N1CCC(Cc2ccccc2)CC1` (stereo not given), the Potency entry in [1], in experiment [2], in experiment [3], in experiment [9] and in [10] was “inactive” throughout. Also, the molecule was called inactive in experiment [5] and in experiment [8].
In the case of `CCc1cc(C(C)(C)C)c(O)c(C(C)(C)C)c1`, the Potency result in experiment [1], in experiment [2], in experiment [3], in experiment [9] and in experiment [10] was “inactive” in each case.
`NC(Cc1ccc(Cl)cc1)C(=O)O` (stereo not given): in experiment [1], the activity change, negative = cytotoxicity was 2.93% [at 0.349 µM] (inactive). Also, in experiment [2], the activity, negative = inhibition was 4.68% [at 0.349 µM] (inactive). Also, the activation in [3] is 0.724% [at 0.756 µM] (inactive). For the same molecule, the Potency result in experiment [4], in experiment [6] and in [7] was “inactive” each time. The call in experiment [5] and in experiment [8] was inactive. In addition, the viability change, negative = cytotoxic in [9] is -4.51% [at 0.349 µM] (inactive). Besides, the activity change, negative = inhibition in [10] was 3.14% [at 0.435 µM] (inactive).
For the molecule `CC[C@@H](N)CO`, the Potency result in [1], in experiment [2], in experiment [3], in experiment [9] and in experiment [10] was “inactive” throughout.
On to `CC(=O)N[C@@H](CS)C(=O)O`, for which the Potency entry in experiment [1], in experiment [2], in experiment [3], in [7], in [9] and in experiment [10] was “inactive” in each case.
Regarding `COC(c1ccccc1)(c1ccccc1)[C@H](Oc1nc(C)cc(C)n1)C(=O)O`, the Potency entry in [1], in experiment [2], in experiment [3], in experiment [9] and in [10] was “inactive” throughout.
As for `CC(=O)CC(=O)Nc1ccc2[nH]c(=O)[nH]c2c1`, the Potency entry in [1], in experiment [2], in experiment [3], in [9] and in [10] was “inactive” in each case.
In the case of `Cc1ccnc2c1NC(=O)c1cccnc1N2C1CC1`, the Potency entry in experiment [1], in experiment [2], in [3], in experiment [9] and in [10] was “inactive” each time.
Regarding `O=C(O)c1cccc(C(=O)O)c1`, the Potency result in experiment [1], in [2], in [3], in experiment [9] and in experiment [10] was “inactive” each time.
On to `O=C(O)CP(=O)(O)O`, for which the Potency entry in experiment [1], in [2], in experiment [3], in [7], in experiment [9] and in experiment [10] was “inactive” in each case.
Turning to `CN(C)c1ccc(C(=C2C=CC(=[N+](C)C)C=C2)c2ccccc2)cc1`, the Potency in experiment [1] is 10.6 µM (active) [middle of 4 runs].
On to `CCC[C@H](N[C@@H](C)C(=O)N1[C@H](C(=O)O)C[C@@H]2CCCC[C@@H]21)C(=O)OCC`, for which the Potency entry in experiment [1], in experiment [2], in experiment [3], in experiment [9] and in experiment [10] was “inactive” in each case.
On to `CC(=O)Nc1ccc(C(=O)CCl)cc1`, for which the Potency result in [1], in experiment [3], in experiment [9] and in experiment [10] was “inactive” throughout. In [2], the Potency result was “inactive and 48.6 µM (active)”.
Consider `CNC1(C)C2CCC(C2)C1(C)C` (stereo not given), for which the Potency result in experiment [1], in experiment [2], in experiment [3], in experiment [4], in experiment [6] and in experiment [7] was “inactive” in each case. The Potency result in experiment [9] and in [10] was “inactive” each time. In addition, the call in experiment [5] and in [8] was inactive.

The values above are taken from PubChem BioAssay (Tox21).
